Hits are enriched below; roughly 7.3% of the tested compounds scored in any of these assays.
ELG1 genotoxic – genotoxicity induction in ELG1-luciferase HEK293T cells | AID 504466 | Potency, µM (highest dose often 46 µM), usual class: activators | HEK293T ELG1-luciferase reporter, luminescence, 16 h | 330,000 compounds, 1.3% hits; further: nearly all actives have a fitted effect of over 60% in size
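After overnight (16 hr) compound treatment at 37 °C, ELG1-luciferase HEK293T cells were lysed with ONE-Glo; luminescence quantified 30 min later at room temperature.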
NPC1 prom act – NPC1 promoter activation | Huh7 NPC1 promoter luciferase reporter, 24 h | Potency, µM (titrated, usually from 9.22 µM), actives largely listed as activators | 320,000 compounds, 2.4% hits; further: nearly all actives have a fitted effect of over 60% in size
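Cells: Huh7 expressing luciferase under the NPC1 promoter, 1500/well. Seeded 2 h, compound added, incubated 24 h at 37 °C. Luciferase reagent, 10 min ambient, then luminescence.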
FLuc modulator – inhibits or activates purified firefly luciferase, miR-21 counter-screen; 360,000 compounds, 6.9% hits; Potency, µM (top dose mostly 57.5 µM), most hits filed as inhibitors; purified FLuc, Km substrates, luminescence inhibition; AID 588342; further: nearly all actives have a fitted effect of over 55% in size
Target sequence (P08659 whole entry, looked up): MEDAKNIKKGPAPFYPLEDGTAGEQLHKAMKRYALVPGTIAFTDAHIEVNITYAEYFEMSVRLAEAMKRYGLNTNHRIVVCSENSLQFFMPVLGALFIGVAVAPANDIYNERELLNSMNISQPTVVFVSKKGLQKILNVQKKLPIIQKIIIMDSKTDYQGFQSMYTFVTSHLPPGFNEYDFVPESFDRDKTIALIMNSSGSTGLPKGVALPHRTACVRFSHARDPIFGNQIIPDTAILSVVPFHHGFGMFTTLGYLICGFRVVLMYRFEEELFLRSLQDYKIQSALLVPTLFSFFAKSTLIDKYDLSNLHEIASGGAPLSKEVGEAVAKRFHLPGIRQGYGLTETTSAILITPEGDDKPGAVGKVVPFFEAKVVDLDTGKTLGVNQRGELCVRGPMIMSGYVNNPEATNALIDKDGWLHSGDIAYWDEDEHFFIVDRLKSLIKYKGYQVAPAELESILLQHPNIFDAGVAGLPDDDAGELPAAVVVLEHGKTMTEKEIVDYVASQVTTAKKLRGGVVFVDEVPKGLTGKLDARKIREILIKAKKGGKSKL
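Purified P. pyralis luciferase (10nM final) with 10uM D-luciferin and 10uM ATP (Km levels) in 50mM Tris acetate pH 7.5, 10mM Mg acetate, 0.01% Tween-20, 0.05% BSA; qHTS 6-point titration, ~60 µM downward; luminescence read.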
Rab9 prom act – activates the Rab9 promoter; Huh7 Rab9 promoter-luciferase reporter, luminescence, 24 h; Potency, µM (top dose mostly 9.22 µM), most hits filed as activators; 320,000 compounds, 2.8% hits; AID 485297; further: nearly all actives have a fitted effect of over 60% in size
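Measured in stably transfected Huh7 cells bearing a Rab9 promoter–luciferase construct: 24 h compound treatment at 37 °C, followed by luminescence detection.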
p53 reactivator – re-activators of mutant p53; H1299 p53-A138V BP100-luciferase reporter, luminescence, 24 h; Potency, µM (titrated, usually from 92.2 µM), most hits filed as activators; 320,000 compounds, 0.063% hits; further: nearly all actives have a fitted effect of over 45% in size
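p53-null H1299 cells stably carrying temperature-sensitive p53-A138V and a BP100-luciferase reporter were pinned with compounds (4-point, 1:5 series) and held 24 hrs at 37 deg C. Luminescence was read 10 min after detection reagent.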
SMN2 splice up – increases expression of the SMN2 splice variant; 210,000 compounds, 2.8% hits; HEK293 SMN2-luciferase splicing reporter, luminescence, 30-36 h; Potency, µM (titrated, usually from 46.1 µM), hits mostly activators; AID 1458; further: nearly all actives have a fitted effect of over 55% in size
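qHTS luciferase splicing reporter: luminescence rises when SMN2 exon 7 is included in transfected HEK293 cells. Compound exposure lasted 30-36 h at 37C, with 4.5 mM final sodium butyrate as control, followed by a ONE-Glo read.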
A number is an active result; [ ] = dose if it differs, or a comment. The call rests on the fitted dose curve; in most records, active means well fitted curve in the direction sought with a large enough effect; inconclusive means small, poorly fitted or top-dose-only effect, or another doubt; inactive means no such curve, though single readings can be large; an effect the other way counts as inactive or inconclusive.

`C/C(=N\NC(=O)c1ccncc1)c1ccc(NC(=O)c2ccc(Cl)cc2)cc1` gave ELG1 genotoxic inconclusive, NPC1 prom act inactive, Rab9 prom act inactive and p53 reactivator inconclusive.
O=C(Oc1ccc2ccccc2c1)c1cncc(Br)c1 was read as ELG1 genotoxic inactive, NPC1 prom act inactive, FLuc modulator inactive, Rab9 prom act inactive, p53 reactivator inactive and SMN2 splice up inactive.
c1csc(-c2nnc(-c3ccc(N4CCOCC4)cc3)o2)c1 was read as ELG1 genotoxic 1.3µM, NPC1 prom act 0.35µM, FLuc modulator 1.2µM, Rab9 prom act 0.63µM, p53 reactivator inactive and SMN2 splice up 1.3µM.
For CCOC(=O)Cc1csc(NC(=S)NC(=O)c2ccc(C)cc2)n1 the results were ELG1 genotoxic inactive, NPC1 prom act inactive, FLuc modulator 12µM, Rab9 prom act inactive and p53 reactivator inactive.
Screening Cc1ccc(-c2ccc(C(=O)NCCCNC(=O)c3cnccn3)o2)cc1Cl returned ELG1 genotoxic inactive, NPC1 prom act inactive, FLuc modulator inconclusive, Rab9 prom act inactive and p53 reactivator inactive.
For CN(C)c1ccc(/C=N/NC(=O)c2cccc(C(=O)N/N=C/c3ccc(N(C)C)cc3)n2)cc1 the results were ELG1 genotoxic inactive, NPC1 prom act inactive, FLuc modulator inconclusive, Rab9 prom act inactive, p53 reactivator inactive and SMN2 splice up inactive.
`S=C(Nc1ccccc1)c1nc2ccccc2s1` gave ELG1 genotoxic inconclusive, NPC1 prom act inconclusive, FLuc modulator inconclusive, Rab9 prom act 2.51µM, p53 reactivator inconclusive and SMN2 splice up 11.2µM.
Screening CCOC(=O)c1[nH]c(C)c(C(=O)NCCC2=CCCCC2)c1C returned ELG1 genotoxic inconclusive, NPC1 prom act inactive, FLuc modulator inactive, Rab9 prom act inconclusive, p53 reactivator inconclusive and SMN2 splice up inactive.
For Cc1ccc(Cl)cc1N1CCN(C(=O)c2c(C)oc3ncnc(N4CCCCC4)c23)CC1 the results were FLuc modulator inactive.
For O=C(Nc1ccc(N2CCN(C(=O)c3ccco3)CC2)c(Cl)c1)c1cccnc1 the results were ELG1 genotoxic inactive, NPC1 prom act inactive, FLuc modulator inactive, Rab9 prom act inactive, p53 reactivator inactive and SMN2 splice up inactive.
Screening O=C(NCc1ccc(F)cc1)c1cnc2sccn2c1=O returned ELG1 genotoxic inactive, NPC1 prom act inactive, FLuc modulator inactive, Rab9 prom act inactive, p53 reactivator inactive and SMN2 splice up inactive.
For Cc1ccc(-n2c(=O)[nH]c3cc(C(=O)NCc4ccccc4)ccc3c2=O)cc1 the results were FLuc modulator inactive and SMN2 splice up inactive.
CCn1c(SCC(=O)Nc2nccs2)nnc1-c1ccc(C)cc1 was read as ELG1 genotoxic inactive, NPC1 prom act inactive, FLuc modulator inactive, Rab9 prom act inactive, p53 reactivator inactive and SMN2 splice up inactive.
`O=C(Nc1nccs1)c1ccc(Br)o1` gave ELG1 genotoxic inactive, NPC1 prom act inactive, FLuc modulator inconclusive, Rab9 prom act inconclusive, p53 reactivator inconclusive and SMN2 splice up 11µM.
Screening Cc1cccc(/C=N/Nc2ccc3ccccc3n2)c1 returned ELG1 genotoxic 0.23µM, NPC1 prom act inconclusive, FLuc modulator 0.076µM, Rab9 prom act inconclusive, p53 reactivator inactive and SMN2 splice up inactive.
`Cc1ccc(-n2nc3c(c2NC(=O)c2ccccc2)CS(=O)(=O)C3)cc1C` gave ELG1 genotoxic inactive, NPC1 prom act inactive, FLuc modulator inactive, Rab9 prom act inactive and p53 reactivator inactive.
Cc1sc2nc(SCC(=O)Nc3ccc(S(=O)(=O)NCCCC(=O)O)cc3)[nH]c(=O)c2c1C was read as ELG1 genotoxic inactive, NPC1 prom act inactive, FLuc modulator 17µM, Rab9 prom act inactive and p53 reactivator inactive.
`COc1ccc(CNc2nc(-c3ccco3)nn2C(=O)CC(C)C)cc1` gave SMN2 splice up 12.6µM.
`Cc1cccn2c(Nc3ccccc3)c(-c3cccs3)nc12` gave FLuc modulator inconclusive and SMN2 splice up inactive.
`CCOc1ccccc1CNC(=O)CCCn1c(=O)c2cccn2c2ccc(F)cc21` gave FLuc modulator inactive.
For O=C(O)c1cccnc1SCc1cn2cc(Cl)ccc2n1 the results were ELG1 genotoxic inactive, NPC1 prom act inactive, FLuc modulator inconclusive, Rab9 prom act inactive and p53 reactivator inactive.
Screening COc1cccc(-c2nc(-c3ccccn3)no2)c1 returned ELG1 genotoxic inactive, NPC1 prom act inconclusive, FLuc modulator 0.34µM, Rab9 prom act 0.11µM, p53 reactivator inactive and SMN2 splice up inactive.
Screening Cc1nc(SCc2ccccc2)n[nH]1 returned ELG1 genotoxic inactive, NPC1 prom act inactive, FLuc modulator inactive and Rab9 prom act inconclusive.
For NS(=O)(=O)c1ccc(CCNC(=O)c2ccc3nc(CCc4ccccc4)oc3c2)cc1 the results were FLuc modulator inactive.
COc1ccc2cc(C(=O)CCC(=O)O)ccc2c1 was read as SMN2 splice up inactive[9.22 µM].
For O=c1oc2ccccc2cc1-c1cn2cc(Cc3ccc(Cl)cc3)sc2n1 the results were FLuc modulator inactive and SMN2 splice up inactive.
Screening NCCC1([N+](=O)[O-])CCNCC1 returned SMN2 splice up inactive[9.22 µM].
`N#Cc1cnc2nc(SCc3ccccc3)nn2c1` gave ELG1 genotoxic inconclusive, NPC1 prom act 1.4µM, FLuc modulator inactive, Rab9 prom act inconclusive and p53 reactivator inconclusive.
Screening C/C=C/C=C\C(=O)Nc1cccc(C2=NOC3(C2)C[C@@H](C(N)=O)N(C(=O)c2cc([N+](=O)[O-])cc([N+](=O)[O-])c2C)C3)c1 (stereo partly drawn) returned ELG1 genotoxic inactive, NPC1 prom act inactive, FLuc modulator 7.6µM, Rab9 prom act inactive and p53 reactivator inactive.
`O=C(NO)c1ccccc1O` gave ELG1 genotoxic inactive, NPC1 prom act inactive, FLuc modulator inactive, Rab9 prom act inactive, p53 reactivator inactive and SMN2 splice up inactive.
`O=C(Nc1cccc([N+](=O)[O-])c1)C(=O)N1CCCCC1` gave ELG1 genotoxic inconclusive, NPC1 prom act inconclusive, FLuc modulator inconclusive, Rab9 prom act 1.26µM, p53 reactivator inactive and SMN2 splice up 17.8µM.
Screening Cc1cc(C)c2nc(N3CCC(C(=O)NCc4ccccn4)CC3)sc2c1 returned ELG1 genotoxic inactive, NPC1 prom act inactive, FLuc modulator 16.9µM, Rab9 prom act inactive, p53 reactivator inactive and SMN2 splice up inactive.
`COc1ccc(NC(=O)c2cc(C(C)C)on2)c(OC)c1` gave ELG1 genotoxic 15µM, NPC1 prom act inconclusive, FLuc modulator inconclusive, Rab9 prom act 3.5µM, p53 reactivator inconclusive and SMN2 splice up 16µM.
Cc1cc2ccc3ccccc3c2cc1CN(C)C was read as ELG1 genotoxic inactive, NPC1 prom act inactive, FLuc modulator 7.6µM, Rab9 prom act inactive and p53 reactivator inactive.

Compound activity as filed in PubChem BioAssay.
